Source: PubChem (National Center for Advancing Translational Sciences (NCATS))
This is a sample that favours compounds with a hit; in the whole collection about 17% have one here.
TDP1 cell noCPT – qHTS for Inhibitors of human tyrosyl-DNA phosphodiesterase 1 (TDP1): qHTS in cells in absence of CPT | DT40 Tdp1-/- hTDP1 cells, no CPT, ATP luminescence, 48 h | Potency, µM (doses to about 46.2 µM), most hits filed as inhibitors | 420,000 compounds, 15% hits | AID 686978, 2013; note: nearly all actives have a fitted effect of over 55% in size
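DT40 Tdp1-/-;hTDP1 cells, no CPT (DMSO vehicle only), 400 cells/well; compounds pin-transferred; ≥48 hr, 37 °C; CellTiter-Glo 30 min RT dark, luminescence read.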
DT40 TDP1 CPT – DT40-hTDP1 cell growth loss with CPT. chicken DT40 Tdp1-/-;hTDP1 cells + 20 nM CPT, ATP luminescence, 48 h. Potency, µM (highest dose often 46.2 µM), hits mostly inhibitors. 420,000 compounds, 12% hits. AID 686979; note: nearly all actives have a fitted effect of over 55% in size
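Chicken DT40 Tdp1-/- cells stably complemented with human TDP1 were seeded at 400 cells/well in medium containing 20 nM camptothecin, exposed to pin-transferred compounds, and grown at 37 °C for at least 48 hr. Viability was read as ATP luminescence.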
ClpP mod – qHTS Assay for Activators of ClpP. purified B. subtilis ClpP, FRET peptide cleavage, 20 min. Potency, µM (series often up to 57.5 µM). 340,000 compounds, 1.9% hits; active = well fitted falling curve with a large enough effect; inconclusive = small, poorly fitted or top-dose-only effect; inactive = no such curve, though single readings can be large or run the other way; note: the source files actives as falling curves though it sought activators and does not explain the sign; nearly all actives have a fitted effect of over 65% in size
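ClpP 10 microg/mL final, pH 8 Tris/KCl buffer with BSA, glycerol, Tween-20; compound pinned in; FRET-FV substrate; RT 20 min; Ex320/Em430; ΔFRET vs ADEP 5.8 microM, DMSO, no enzyme.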
TDP1 block – TDP1 (human) enzyme inhibition. Potency, µM (titrated, usually from 130 µM), hits mostly inhibitors. 350,000 compounds, 0.28% hits. Q9NUW8. recombinant TDP1, AlphaScreen DNA substrate cleavage; note: nearly all actives have a fitted effect of over 40% in size
Target sequence (Q9NUW8 whole entry, looked up): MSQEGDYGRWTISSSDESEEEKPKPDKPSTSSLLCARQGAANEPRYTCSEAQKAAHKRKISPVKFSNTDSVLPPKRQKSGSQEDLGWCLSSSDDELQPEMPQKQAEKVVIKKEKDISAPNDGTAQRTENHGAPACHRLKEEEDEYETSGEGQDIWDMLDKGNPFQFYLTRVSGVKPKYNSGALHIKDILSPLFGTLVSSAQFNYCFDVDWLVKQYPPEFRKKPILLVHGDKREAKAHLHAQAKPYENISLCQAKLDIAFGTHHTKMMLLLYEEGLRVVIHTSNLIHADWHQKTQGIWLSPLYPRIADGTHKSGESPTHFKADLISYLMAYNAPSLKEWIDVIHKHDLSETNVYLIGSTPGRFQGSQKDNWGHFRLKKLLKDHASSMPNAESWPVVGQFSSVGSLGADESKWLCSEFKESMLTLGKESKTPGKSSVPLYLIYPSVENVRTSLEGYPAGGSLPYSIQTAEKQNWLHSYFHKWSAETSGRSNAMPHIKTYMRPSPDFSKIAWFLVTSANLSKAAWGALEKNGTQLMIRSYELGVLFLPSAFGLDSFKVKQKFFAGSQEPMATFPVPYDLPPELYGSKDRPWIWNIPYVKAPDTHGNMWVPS
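Tdp1 1 nM final; 15 min RT w/ cpd; substrate 15 nM, 5 min; beads 10 ug/ml, 10 min; AlphaScreen read. Neg ctrl: no enzyme.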
ClpP validation – Bacillus subtilis ClpP inhibition, validated hit; purified B. subtilis ClpP, FRET-FV substrate cleavage, 20 min; 470 compounds, 40% hits; shares compounds with ClpP mod; Potency, µM (titrated, usually from 57.5 µM), usual class: inhibitors; note: nearly all actives have a fitted effect of over 70% in size
Of the large screens only hits and unclear results are named; the others gave an inactive call (follow-up assays come after a bar, where shown). Unless noted, calls come from the whole dose curve; as a rule, active = well fitted curve in the direction sought with a large enough effect; inconclusive = small, poorly fitted or top-dose-only effect, or another doubt; inactive = no such curve, though single readings can be large; an effect the other way counts as inactive or inconclusive.

CC12CCC3c4ccc(O)c([N+](=O)[O-])c4CCC3C1CCC2=O (configuration not stated)	TDP1 cell noCPT inconclusive, DT40 TDP1 CPT inconclusive (no result: TDP1 block)
COC1/C=C/C=C(\C)Cc2cc(O)c(Cl)c(c2)N(C)C(=O)CC(OC(=O)C(C)C)C2(C)OC2C(C)C2CC1(O)NC(=O)O2 (configuration not stated)	TDP1 cell noCPT 0.15µM, DT40 TDP1 CPT 0.016µM (no result: TDP1 block)
CCCCC(=O)Nc1c(C(=O)N2CCN(c3ccccc3F)CC2)oc2ccccc12	TDP1 cell noCPT 9.2µM, DT40 TDP1 CPT 15µM, ClpP mod 1.3µM | ClpP validation inactive
Cc1ccc(C(=O)N2CCc3cc(CNC(=O)c4ccnn4C)ccc32)cc1	TDP1 cell noCPT 9.2µM, DT40 TDP1 CPT 5.8µM
O=C(Nc1ccc(Cl)cc1C(=O)c1ccccc1)c1ccccc1	DT40 TDP1 CPT inconclusive
Nc1ccc(Cc2ccc(N)cc2)cc1	none
Oc1cc2c(cc1CN1CCN(c3ccccc3F)CC1)OCO2	none (no result: ClpP mod)
O=C(NCc1ccc(C(=O)N2CCC3(CC2)OCCO3)cc1)c1cccc(Br)c1	DT40 TDP1 CPT inconclusive
Cc1ccc2ccccc2c1	none (no result: TDP1 cell noCPT, DT40 TDP1 CPT, ClpP mod)
CCCC(=O)NC1=C(N2CC2)C(=O)C(NC(=O)CCC)=C(N2CC2)C1=O	TDP1 cell noCPT 1.6µM, DT40 TDP1 CPT 0.82µM (no result: ClpP mod, TDP1 block)
COc1cc(C(c2c(O)c3ccccc3oc2=O)c2c(C)n(C)n(-c3ccccc3)c2=O)ccc1OCC(=O)O (configuration not stated)	none
COC(=O)[C@@H]1[C@@H](O)[C@@]2(O)c3c(OC)cc(OC)cc3O[C@@]2(c2ccc(OC)cc2)[C@H]1c1ccccc1	none (no result: TDP1 cell noCPT, DT40 TDP1 CPT, ClpP mod)
N#CC(C#N)=Cc1ccc(C=C(C#N)C#N)cc1	TDP1 cell noCPT 4.6µM, DT40 TDP1 CPT 3.7µM (no result: ClpP mod)
COC(=O)C1(C(=O)OC)C[C@H](c2ccc(OC)cc2)N(Cc2ccccc2OC)[C@@H]1c1ccccc1	TDP1 cell noCPT inconclusive, DT40 TDP1 CPT inconclusive (no result: TDP1 block)
COC(=O)C12CC3=CCC4C(=O)N(c5ccccc5)C(=O)C4C3Cc3ccccc3[C@@H]1CNC2=O (some centres not stated)	none (no result: TDP1 cell noCPT, DT40 TDP1 CPT, ClpP mod)
CCOC(=O)c1cccc(NC(=O)NCc2ccc3c(c2)CCN3C(=O)c2ccccc2)c1	TDP1 cell noCPT 16µM, DT40 TDP1 CPT 16µM
CCOC(=O)C1(CCOc2ccccc2)CCN(Cc2ccccc2OC)CC1	TDP1 cell noCPT 15µM, DT40 TDP1 CPT 16µM (no result: TDP1 block)
c1ccc2nc3ccccc3cc2c1	TDP1 cell noCPT 13µM, DT40 TDP1 CPT 10µM
CCOC(=O)C1(CCc2ccccc2)CCN(Cc2cccc3c2OCO3)CC1	TDP1 cell noCPT 9.2µM, DT40 TDP1 CPT inconclusive (no result: ClpP mod, TDP1 block)
CCOC(=O)C1(CCOc2ccccc2)CCN(Cc2cnc(SC)nc2)CC1	TDP1 cell noCPT 18µM, DT40 TDP1 CPT inconclusive (no result: ClpP mod)
CCCNC(=O)c1cnn2c(C)c(Cc3c(C)cc(C)cc3C)c(C)nc12	TDP1 cell noCPT 1.8µM, DT40 TDP1 CPT 3.7µM, ClpP mod 10µM | ClpP validation inactive
Cc1ccccc1C(=O)Nc1cc(-c2ccc(Cl)cc2)nn1-c1ccccc1	TDP1 cell noCPT inconclusive, DT40 TDP1 CPT inconclusive | ClpP validation inactive
CC(C)[C@H](N)C(=O)OCCOCn1cnc2c(=O)[nH]c(N)nc21	TDP1 cell noCPT 2.9µM, DT40 TDP1 CPT 1.8µM
CCCC(=O)Nc1ccc(N2CCN(CC)CC2)c(Cl)c1	TDP1 cell noCPT inconclusive
COc1ccc(N)cc1	none (no result: TDP1 cell noCPT, DT40 TDP1 CPT, ClpP mod)
CC(C)C[C@H]1COc2cc(N3CCN(C)CC3)ccc2S(=O)(=O)N1	TDP1 cell noCPT inconclusive (no result: TDP1 block)
O=NN(CCO)CCO	none (no result: TDP1 cell noCPT, DT40 TDP1 CPT, ClpP mod)
CCOC(=O)C1(CCc2ccccc2)CCN(C(C)CSC)CC1 (configuration not stated)	TDP1 cell noCPT inconclusive, DT40 TDP1 CPT inconclusive (no result: TDP1 block)
CNc1ccc2oc(C[C@H]3O[C@@]4(CC[C@H]3C)O[C@H]([C@H](C)C(=O)c3ccc[nH]3)[C@H](C)C[C@H]4C)nc2c1C(=O)O	TDP1 cell noCPT 0.18µM, DT40 TDP1 CPT 0.026µM | ClpP validation 27µM
Nc1cccc2ccccc12	none (no result: TDP1 cell noCPT, DT40 TDP1 CPT, ClpP mod)
CCOc1ccccc1CN1CCCC(C(=O)c2cc(F)ccc2F)C1 (configuration not stated)	TDP1 cell noCPT inconclusive (no result: ClpP mod, TDP1 block)
